# Laboratory results from PubChem BioAssay AID1511 (Johns Hopkins Ion Channel Center, 2009).
# Screen size: about 310,000 compounds; about 1,600 (0.52%) were called active.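 The calls were made as follows: active = activation above the mean of controls blocked by dofetilide plus 5 SD; inactive = the rest.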 Only a selection was taken, and actives are over-represented in it overall.
# Biological target: Voltage-gated inwardly rectifying potassium channel KCNH2 (Homo sapiens) (UniProt Q12809)
# Test: compounds relieving dofetilide block of hERG – cell-based, CHO-hERG, FluxOR thallium flux, dofetilide IC70, primary screen (AID 1511);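 also: thallium influx through hERG after potassium depolarization seen as dye fluorescence rise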
# Conditions: dofetilide IC70 present, at 10 µM, hits give high values
# Chain of Voltage-gated inwardly rectifying potassium channel KCNH2 (Homo sapiens) (Q12809 whole entry, looked up): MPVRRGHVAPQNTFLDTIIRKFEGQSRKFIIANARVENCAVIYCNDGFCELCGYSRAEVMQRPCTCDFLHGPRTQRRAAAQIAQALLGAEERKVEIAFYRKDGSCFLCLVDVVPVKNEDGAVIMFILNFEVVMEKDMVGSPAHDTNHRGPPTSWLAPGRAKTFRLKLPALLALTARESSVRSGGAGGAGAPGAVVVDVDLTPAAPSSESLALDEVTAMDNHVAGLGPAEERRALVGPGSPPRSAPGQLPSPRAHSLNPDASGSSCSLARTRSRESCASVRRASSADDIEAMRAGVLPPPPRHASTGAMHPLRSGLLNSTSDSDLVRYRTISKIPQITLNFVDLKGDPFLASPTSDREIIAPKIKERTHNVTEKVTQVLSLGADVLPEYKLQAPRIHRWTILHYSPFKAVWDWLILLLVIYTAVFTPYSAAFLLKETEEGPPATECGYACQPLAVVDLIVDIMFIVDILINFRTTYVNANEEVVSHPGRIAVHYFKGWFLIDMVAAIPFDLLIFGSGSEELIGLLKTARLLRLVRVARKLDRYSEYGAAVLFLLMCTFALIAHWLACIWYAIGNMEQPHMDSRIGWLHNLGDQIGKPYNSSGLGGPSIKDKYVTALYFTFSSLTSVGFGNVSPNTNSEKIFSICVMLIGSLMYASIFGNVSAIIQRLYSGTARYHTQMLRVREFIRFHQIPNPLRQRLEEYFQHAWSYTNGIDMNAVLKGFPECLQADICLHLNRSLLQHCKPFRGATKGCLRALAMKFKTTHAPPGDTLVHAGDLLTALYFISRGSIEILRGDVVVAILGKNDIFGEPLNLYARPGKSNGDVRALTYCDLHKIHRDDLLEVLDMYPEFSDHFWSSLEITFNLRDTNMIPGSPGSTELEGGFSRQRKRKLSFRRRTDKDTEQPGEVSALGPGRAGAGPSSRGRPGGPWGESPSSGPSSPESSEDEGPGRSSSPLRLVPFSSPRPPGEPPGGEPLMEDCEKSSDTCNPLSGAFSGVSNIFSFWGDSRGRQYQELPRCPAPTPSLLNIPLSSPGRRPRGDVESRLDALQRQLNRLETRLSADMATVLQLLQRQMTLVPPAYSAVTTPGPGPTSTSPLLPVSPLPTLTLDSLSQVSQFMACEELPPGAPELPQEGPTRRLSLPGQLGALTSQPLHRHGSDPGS
row,SMILES,"activation (rescue from dofetilide block), less the hit threshold"
1,CCCCCC1CCC(c2nnc(SCC(C)=O)o2)CC1 (stereo unspecified),5.95% (active)
2,O=C(CSc1nnc(-c2ccccc2O)o1)NC1CCCCC1,-7.03% (inactive)
3,O=C(Cn1cnc2ccccc2c1=O)Nc1cccc(S(=O)(=O)N2CCCCC2)c1,-13.8% (inactive)
4,Cc1nn(C)cc1N1C(=O)c2cccc3c(N)ccc(c23)C1=O,-54.8% (inactive)
5,Cc1ccc(NC(=O)c2cc([N+](=O)[O-])ccc2Cl)c(O)c1,-3.14% (inactive)
6,COc1ccc2oc(N)c(C=O)c(=O)c2c1,-3.18% (inactive)
7,CC1(C)Cc2cccc(OCC(=O)NCc3ccccc3)c2O1,-7.06% (inactive)
8,O=C(CCn1c(=S)[nH]c2cc3c(cc2c1=O)OCO3)NCc1ccc(Cl)cc1,4.99% (active)
9,O=c1oc2ccccc2cc1-c1cn(-c2ccccc2)c(=S)[nH]1,-6.67% (inactive)
10,COc1ccc(CN2CC[C@H]3C=CC[C@@H](C(=O)N4CCOCC4)[C@H]3C2=O)cc1OC,5.8% (active)
11,CCOc1ccc2nc(/N=C/c3nc(-c4ccccc4)oc3O)sc2c1,17.1% (active)
12,CCN1CCN(c2nc(Nc3cccc(F)c3)nc(N)c2[N+](=O)[O-])CC1,1.19% (inactive)
13,O=C(CCl)Nc1cccc(CP(=O)(c2ccccc2)c2ccccc2)c1,-8.43% (inactive)
14,Cc1ccc(NS(=O)(=O)c2ccc(C)c(NC(=O)COc3ccc4ccccc4c3)c2)c(C)c1,-12.4% (inactive)
15,CCOC(=O)N1CCC(NC(=O)c2ccc3nc(N4CCOCC4)sc3c2)CC1,-5.7% (inactive)
16,CSc1cccc(NC(=O)CN2C(=O)COc3ccc(S(=O)(=O)N4CCOCC4)cc32)c1,-8.66% (inactive)
17,CC(C)(C)c1cc(P(=O)(c2ccccc2)c2ccccc2)ccc1O,-11.2% (inactive)
18,Cc1ccc2nc(-c3ccncc3)cc(C(=O)Nc3ccc4c(c3)OCCO4)c2c1,6.28% (active)
19,Cc1ccc(NC(=S)NC2CCCC2)cc1,4.71% (active)
20,CC1(OC(=O)C2CCCC2)C(=O)C=C2C=C(c3ccc(C#N)cc3)OC=C2C1=O (stereo unspecified),7.34% (active)
21,N=c1oc2ccccc2cc1C(=O)N/N=C/c1ccccc1,-8.66% (inactive)

row,SMILES,"activation (rescue from dofetilide block), less the hit threshold"
1,CCOC(=O)c1cccc(NC(=O)CN(c2ccc(C)cc2)S(=O)(=O)c2c(C)noc2C)c1,-0.14% (inactive)
2,O=P(O)(CP(=O)(c1ccccc1)c1ccccc1)c1ccccc1,-3.04% (inactive)
3,CSc1ncccc1C(=O)Nc1nc2ccc(F)cc2s1,-5.7% (inactive)
4,O=C1c2ccccc2C(=O)N1CCCc1nc(-c2ccccc2)no1,-6.67% (inactive)
5,O=C(CSc1nnnn1C1CCCC1)Nc1ccc2c(c1)OCCO2,6.54% (active)
6,O=C(Cn1c(=O)sc2ccccc21)Nc1nc2c(s1)CCCC2,-3.68% (inactive)
7,CS(=O)(=O)c1sc(C(=O)NC(=S)Nc2ccc(OC(F)(F)F)cc2)c2c1C=CCC2,6.46% (active)
8,CCCNCc1cc(OCC)c(OCC(=O)Nc2ccccc2)cc1Br,-25.3% (inactive)
9,CCOC(=O)C(=CNc1cccc(C)n1)C(=O)OCC,5.91% (active)
10,Cc1ccc(N2C(=O)C3N=NN(CC(=O)N4N=C(c5cccc6ccccc56)CC4c4ccccc4)C3C2=O)cc1 (stereo unspecified),-4.02% (inactive)
11,O=c1c2ccccc2ncn1CCCCOc1ccccc1F,-7.18% (inactive)
12,COc1cc(S(=O)(=O)N2CCOCC2)ccc1NC(=O)COc1ccc(N(C)S(=O)(=O)c2ccc(C)cc2)cc1,-22.3% (inactive)
13,COc1ccc(CNC(=O)[C@@H]2CC=C[C@@H]3CCN(C4CC4)C(=O)[C@@H]32)cc1,-7.13% (inactive)
14,COc1ccc(CNC(=O)C(C)n2nc(C)c3c(C)n(-c4ccccc4)nc3c2=O)c(OC)c1 (stereo unspecified),-10.8% (inactive)
15,N#CC1=C(N)N(c2ccc(F)cc2)C(=O)C1,3.49% (inactive)
16,Nc1nc(-c2ccccc2)cc(-c2ccccc2)n1,-6.21% (inactive)
17,COc1cc(OC)c(NC(=O)C2CCCN2C(=O)OCc2ccccc2)cc1Cl (stereo unspecified),-14.7% (inactive)
18,O=[N+]([O-])c1ccccc1S(=O)(=O)Nc1cccc2cccnc12,-0.19% (inactive)
19,CC1CCCN(C(=O)c2ccc3c(c2)C(=O)N(CCC2=CCCCC2)C3=O)C1 (stereo unspecified),-17.2% (inactive)
20,CCOC(=O)CC(=O)CSc1nc(-c2ccccc2)cc(-c2ccc(Cl)cc2)c1C#N,-4.82% (inactive)
21,CCC1(C)Cc2c(sc3[nH]c(=S)n(Cc4ccccc4)c(=O)c23)CO1 (stereo unspecified),32.2% (active)

row,SMILES,"activation (rescue from dofetilide block), less the hit threshold"
1,NC1=NN(c2cccc(C(=O)O)c2)C(=O)C1,-7.19% (inactive)
2,CC(N=Cc1nc(-c2ccccc2)oc1O)c1ccccc1 (stereo unspecified),-4.74% (inactive)
3,Cc1ccc(C(C)C)cc1OCC(=O)Nc1ccccc1N1CCCC1,-20.3% (inactive)
4,CCOC(=O)c1ccc(Nc2cc3ccccc3c(=O)[nH]2)cc1,-10.6% (inactive)
5,COc1ccc(-c2cc(C(=O)N(C)Cc3ccccc3)c3ccccc3n2)cc1,-21.9% (inactive)
6,COC(=O)c1cn(C)c2ccc(S(=O)(=O)N3CC(C)CC(C)C3)cc2c1=O (stereo unspecified),-10.9% (inactive)
7,CCCC(C(=O)N1CCOCC1)N1C(=O)C2C3C=CC(C3)C2C1=O (stereo unspecified),4.64% (active)
8,C=Cn1cc[n+](CC(=O)c2ccc(OC)c(OC)c2)c1,-13.3% (inactive)
9,Cc1ccc2c(c1)N(S(=O)(=O)c1cc(-c3cc(C)no3)ccc1C)CCO2,-7.78% (inactive)
10,Cc1cc(NC(=O)CSc2nc3ccccc3n2CC(C)C)no1,-8.27% (inactive)
11,COc1ccc(Cl)cc1C(=O)NNC(=S)NC(=O)/C=C/c1ccco1,34.2% (active)
12,O=C(CN1CCN(S(=O)(=O)c2cc(Cl)ccc2Cl)CC1)c1ccc(O)c(O)c1,-1.99% (inactive)
13,O=C(NCc1ccccn1)c1c(O)c2c([nH]c1=O)CCCC2,-0.66% (inactive)
14,O=C(CSc1ccccn1)N1CCN(S(=O)(=O)c2ccc(Cl)cc2)CC1,-10.1% (inactive)
15,CCC(C(=O)NC1CCCC1)N(C(=O)Cn1nnc(-c2ccc(C)o2)n1)c1ccc(OC)c(OC)c1 (stereo unspecified),-1.5% (inactive)
16,CC(=O)N1CCc2cc(Br)cc(S(=O)(=O)CCC(=O)Nc3c(C)n(C)n(-c4ccccc4)c3=O)c21,-18% (inactive)
17,CCOC(=O)C1CCN(C(=O)COc2cccc3ccccc23)CC1,-10.3% (inactive)
18,CCC1(C)Cc2c(sc3nc4n(c(=O)c23)CCCS4)CO1 (stereo unspecified),-3.92% (inactive)
19,N#Cc1c(NC(=O)CSc2nc3ccccc3c(=O)n2Cc2ccco2)sc2c1CCCC2,-16.4% (inactive)
